Outcome and AC50 data for 40 molecules are collected here from PubChem BioAssay (EPA / NIEHS).

The source made the active and inactive calls. Rule for the calls: active = hit-call score of the fitted dose curve at least 0.9, where 1 is the maximum; inactive = score below 0.9.

The experiment can be described thus: ATG_Sox_CIS: Attagene CIS-FACTORIAL HepG2 Assay for human SRY-box transcription factor (SOX) (AID 2282960). To be noted: HepG2 Attagene cis-factorial SOX reporter, mRNA; actives raise or lower the signal. As for the experimental part: ATG_CIS is a cell-based, multiplexed-readout assay that uses HepG2, a human liver cell line, with measurements taken at 24 hours after chemical dosing in a 24-well plate.ATG_Sox_CIS is one of 52 assay component(s) measured or calculated from the ATG_CIS assay. It is designed to make measurements of mRNA induction, a form of inducible reporter, as detected with fluorescence intensity signals by Reverse transcription polymerase chain reaction (RT-PCR) and Capillary electrophoresis technology.Data from the assay component ATG_Sox_CIS was analyzed into 1 assay endpoint. This assay endpoint, ATG_Sox_CIS, was analyzed with bidirectional fitting relative to DMSO as the negative control and baseline of activity. Using a type of inducible reporter, measures of mRNA for gain or loss-of-signal activity can be used to understand the reporter gene at the transcription factor-level as they relate to the gene SOX1. Furthermore, this assay endpoint can be referred to as a primary readout, because this assay has produced multiple assay endpoints where this one serves a reporter gene function. To generalize the intended target to other relatable targets, this assay endpoint is annotated to the dna binding intended target family, where the subfamily is HMG box protein.
Human liver HepG2 cells are transiently transfected with multiple reporter transcription units (MRTUs) in 6-well plates using FuGene 6 reagent (Roche; 3 ml FuGene/1 mg DNA). The MRTU constructs are regulated by a cis-regulating element (promoter). […] A major difference between the CIS and TRANS system is that in CIS activities of endogenous TFs are measured, whereas the TRANS assay evaluates changes in activities of exogenous, chimeric NR-Gal4 proteins. […] At the end of 24 hour incubation, total RNA was isolated using TriZol reagent (Invitrogen). The isolated RNA is then reverse-transcribed using oligo(dT) primer and Mo-MLV reverse transcriptase (Invitrogen) with DNAse I (Ambion) treatment for 30 min. The one-tenth of the produced cDNA was amplified by PCR using Taq DNA polymerase (Invitrogen) and two reporter sequence-specific primers. The PCR products were fluorescently labeled by primer extension with 6-arboxyfluorescein (6-FAM) 5'-labeled reporter sequence-specific primer (2 min at 95 C, 20 s at 68 C and 10 min at 72 C) and these products were digested with 5U of HpaI (New England Biolabs) for 2h at 37 C. The fragments were purified using Qiaquick PCR columns (Qiagen), analyzed on an ABI 3130xL genetic analyzer (Applied Biosystems) with peak positions identified by using a set of X-rhodamine (ROX)-labeled MapMarker1000 molecular weight standards (BioVentures). The raw capillary electrophoresis data was processed using Attagraph software (Attagene).
As to `O=C1c2ccccc2C(=O)N1SC1CCCCC1`, the outcome was inactive.

Consider `COCCCOc1ccnc(CS(=O)c2nc3ccccc3[nH]2)c1C` (stereo not given), for which the molecule was called inactive.

For the molecule `CCCCCCOC(=O)CC`, the outcome was inactive.

For `CO[Si](CCCn1c(=O)n(CCC[Si](OC)(OC)OC)c(=O)n(CCC[Si](OC)(OC)OC)c1=O)(OC)OC`, the molecule was called inactive.

As for `CCCCC[Si](OCC)(OCC)OCC`, the molecule was called inactive.

As for `CC[Si](OC(C)=O)(OC(C)=O)OC(C)=O`, the molecule was classed as inactive.

`O=C(Nc1ccccc1)c1cc([N+](=O)[O-])ccc1Cl`: the AC50 is 40.5 µM (active).

Consider `COC(=O)C1=C(C)NC(C)=C(C(=O)OCCN(C)Cc2ccccc2)C1c1cccc([N+](=O)[O-])c1` (stereo not given), for which the call was inactive.

Regarding `CCN(CC)c1ccc(C(=C2C=CC(=[N+](CC)CC)C=C2)c2ccc(S(=O)(=O)O)cc2S(=O)(=O)[O-])cc1`, the outcome was inactive.

For the molecule `CCCc1ccccc1O`, the outcome was inactive.

`CCc1c(C)cc(N)c(CC)c1N`: the result was inactive.

Turning to `OCC(CO)(CO)COCC(CO)(CO)CO`, the outcome was inactive.

As for `CCCCCCOC(=O)CCCCC`, the molecule was called inactive.

On to `Cc1ccc(C=O)s1`, for which the result was inactive.

As for `O=C(O)c1ccc(C(=O)O)cc1`, the molecule was classed as inactive.

Take `OCCOCCOCCOCCO`: the outcome was inactive.

As for `O=c1cc(-c2ccccc2)oc2cc(O)cc(O)c12`, the call was inactive.

Turning to `CCCCCCCCCC=O`, the outcome was inactive.

Take `CC(CCO)CCc1ccccc1` (stereo not given): the call was inactive.

Regarding `CNC(=O)Oc1ccc2c(c1)[C@]1(C)CCN(C)[C@@H]1N2C`, the call was inactive.

On to `O=Cc1ccc(F)cc1`, for which the result was inactive.

Regarding `COc1ccc(Nc2ccccc2)c(C)c1`, the molecule was called inactive.

For `NNc1nc(-c2ccc(N)cc2)cs1`, the result was inactive.

For `CCCc1c(OCCCOc2ccc(OCC(=O)O)cc2)ccc(C(C)=O)c1O`, the molecule was called inactive.

Consider `C[C@]12CC[C@H]3[C@@H](CCC4=CC(=O)CC[C@@]43C)[C@@H]1CC[C@@H]2C(=O)CO`, for which the molecule was called inactive.

Turning to `Cc1ccc(S)cc1`, the outcome was inactive.

For `COC(=O)c1ccc(C)cc1`, the outcome was inactive.

For `OC1C(O)C(O)C(O)C(O)C1O` (stereo not given), the call was inactive.

Consider `NCCOCCO`, for which the outcome was inactive.

Consider `O=[N+]([O-])c1ccc(Nc2ccc(Nc3ccccc3)c(S(=O)(=O)O)c2)c([N+](=O)[O-])c1`, for which the call was inactive.

As for `COc1nc(C)nc(N)n1`, the call was inactive.

With `C=C(C)[C@@H]1CC[C@@H](C)C[C@@H]1O`, the outcome was inactive.

As for `CCC/C=C/C=O`, the result was inactive.

In the case of `Clc1cccc(Cl)n1`, the outcome was inactive.

As for `O=P(c1ccccc1)(c1ccccc1)c1ccccc1`, the molecule was called inactive.

On to `CCCCO`, for which the molecule was called inactive.

As to `Cc1ccc2sc3cccc(C)c3c2c1`, the molecule was called inactive.

For `CCCCCCCCCCN`, the call was inactive.

Take `Cc1c(Cl)c(=O)oc2cc(O)ccc12`: the outcome was inactive.

With `C[C@H]1C[C@@H]2[C@H]([C@@H](O)C[C@@]3(C)[C@H]2CC[C@]3(O)C(=O)CO)[C@@]2(C)C=CC(=O)C=C12`, the molecule was classed as inactive.

What is called AC50 is the midpoint of the concentration-response curve, whichever way the signal moves.
